Here are results for 40 molecules from PubChem BioAssay (NCATS).

Results filed as inconclusive are left out. A call without a number means that no potency is given here. Calls of active or inactive are those of the source. Calls come from the whole dose curve; as a rule, active = well fitted inhibition curve with a large enough effect; inconclusive = small, poorly fitted or top-dose-only effect; inactive = flat fitted curve, though single readings scatter.

The subject of this test is CRL-7250. In words: qHTS assay to identify novel small-molecules to repurpose for Merkel cell carcinoma treatment (AID 1296009). Note: nearly all actives have a fitted effect of over 60% in size. The note with it: MCC and control cell lines, CellTiter-Glo viability, 72 h; series mostly up to 92 µM. Summed up:
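Cells were incubated with compound for 72 hr at 37 degree celsius before CellTiter-Glo addition. Luminescence was normalized with no-cell wells as full cytotoxicity and DMSO as baseline.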
Background: Quantitative high-throughput screening tests each substance at several concentrations.
For `COc1cc(C2Oc3c(OC)cc(CCCO)cc3C2CO)ccc1O[C@H]1O[C@H](C)[C@@H](O)[C@H](O)[C@@H]1O` (stereo not given in full), the Potency entry was “inactive”.

In the case of `CC(C)(O)C1CCC2(C)C3C(O)C4C(C13)C42CO` (stereo not given), the Potency entry was “inactive”.

As to `COc1cc2c(cc1O)CC(O)(CO)C(CO)C2c1ccc(OC2OC(CO)C(O)C(O)C2O)c(OC)c1` (stereo not given), the Potency result is “inactive”.

`CC1=CC(=O)C(=C(C)C)CC2C(C)(O)CCC12O` (stereo not given): the Potency result is “inactive”.

`CC(=O)OCC1OC(O[C@H]2CC[C@@]3(C)C(CC[C@]4(C)C3CC=C3[C@@H]5CC(C)(C)CC[C@]5(C(=O)O)CC[C@]34C)[C@]2(C)CO)C(O)C(O)C1OC1OC(C)C(O)C(OC2OCC(O)C(O)C2O)C1O` (stereo not given in full): the outcome is “inactive [at 9.27 µM]”.

Take `C=C(C)[C@@H](C)[C@H]1O[C@]23C[C@]4(CO2)C(CCC2[C@@]5(C)CC[C@H](O[C@@H]6OC[C@H](O)[C@H](O[C@@H]7O[C@H](CO)[C@@H](O)[C@H](O)[C@H]7O)[C@H]6O[C@@H]6O[C@@H](CO)[C@H](O)[C@H]6O)C(C)(C)C5CC[C@]24C)C3[C@@](C)(O)[C@@H]1OC(C)=O` (stereo not given in full): the outcome is “inactive [at 9.27 µM]”.

As to `COc1ccc(/C=C\C(=O)O)c(O[C@@H]2O[C@H](CO)[C@@H](O)[C@H](O)[C@H]2O)c1`, the Potency result was “inactive”.

As to `CC(=O)OC/C(=C/C(=O)O)CC[C@@H]1C(C)=CC(=O)[C@@H]2C(C)(C)CCC[C@@]12C`, the Potency entry was “inactive”.

As for `C=C(CO)C(=O)O[C@H]1C[C@@]23O[C@@H]2CC/C(=C/[C@H]2OC(=O)C(=C)[C@H]12)CO[C@H]3O`, the Potency result was “inactive”.

With `CC(=O)OC1C(C)C2C(OC3OC(CO)C(O)C(O)C3O)OC=C(C(=O)O)C2C1OC(=O)c1ccccc1` (stereo not given), the Potency result is “inactive”.

For the molecule `COc1cccc(-n2nc(C(=O)O)cc2-c2ccc(C3CCCCC3)c(Cl)c2)c1`, the Potency result is “inactive”.

Take `O=C(Cc1ccc(Cl)cc1)Nc1cnccc1C(=O)O`: the Potency entry is “inactive”.

On to `COC(=O)C1=CO[C@@H](O[C@@H]2O[C@H](CO)[C@@H](O)[C@H](O)[C@H]2O)[C@H]2[C@@H]1[C@H](O)C[C@]2(C)O`, for which the Potency entry was “inactive”.

Regarding `C[C@H](NCc1ccc(OCc2ccccc2F)cc1)C(N)=O`, the Potency result is “inactive”.

Take `COc1c(O)cc2c(c1O)C(=O)O[C@H](C)[C@H]2O`: the Potency result is “inactive”.

On to `O=C(/C=C/c1ccc(O)cc1)OC[C@H]1O[C@@H](OC(=O)/C=C/c2ccccc2)[C@H](O)[C@@H](O)[C@@H]1O`, for which the Potency entry is “inactive”.

On to `COC(O)(CC(C)C)C1Oc2cc(C)[nH]c(=O)c2O1` (stereo not given), for which the Potency entry is “inactive”.

`CC(C)C1NC(=O)C(CC2(O)c3ccccc3N3C(=O)C(Cc4ccccc4)NC32)NC1=O` (stereo not given): the Potency result is “inactive”.

As for `CC(/C=C/C1(O)C(C)(C)CC(O)CC1(C)O)OC1OC(CO)C(O)C(O)C1O` (stereo not given), the Potency result was “inactive”.

As for `NC(=O)c1cccc2[nH]c(-c3ccc(C4CCCN4)cc3F)nc12` (stereo not given), the Potency entry is “inactive”.

As for `CC#C[C@@H](CC(=O)O)c1ccc(OCc2ccc(CN3CCC4(C=Cc5ccccc54)CC3)s2)cc1`, the Potency result was “inactive”.

As to `C[C@@H]1[C@H]2[C@H](O[C@@H]3O[C@H](CO)[C@@H](O)[C@H](O)[C@H]3O)OC=C(C(=O)O)[C@H]2C[C@@H]1O`, the Potency result was “inactive”.

On to `COc1cc(O)c2c(c1Cl)CC(C)OC2=O` (stereo not given), for which the Potency entry was “inactive”.

Turning to `CC(C)=CCC[C@](C)(O[C@@H]1O[C@H](CO[C@@H]2OC[C@@H](O)[C@H](O)[C@H]2O)[C@@H](O)[C@H](O)[C@H]1O)[C@H]1CC[C@]2(C)[C@@H]1[C@H](O)C[C@@H]1[C@@]3(C)CC[C@H](O[C@@H]4O[C@H](CO)[C@@H](O)[C@H](O)[C@H]4O[C@@H]4O[C@H](CO)[C@@H](O)[C@H](O)[C@H]4O)C(C)(C)[C@@H]3CC[C@]12C`, the Potency entry is “inactive”.

Regarding `COc1cccc2c1CCC[C@H]2CN(C)CCc1ccc2ccoc2c1`, the Potency entry is “inactive”.

With `C[C@H](NC(c1cccc(C[P+](=O)O)c1)[C@H](C)O)c1ccc(Cl)c(Cl)c1` (stereo not given in full), the Potency result is “inactive”.

For the molecule `C[C@]12CCC(=O)C=C1[C@@H](O)C[C@@H]1[C@@H]2[C@@H](O)C[C@@]2(C)[C@H]1CC[C@]2(O)C(=O)CO`, the Potency entry was “inactive”.

Turning to `COc1ccccc1N1CCN(CC(C(=O)NC(C)(C)C)c2ccccc2)CC1` (stereo not given), the Potency result is “inactive”.

Consider `COc1cc(CC(COC2OC(CO)C(O)C(O)C2O)c2cc(/C=C/CO)cc(OC)c2O)ccc1O` (stereo not given), for which the Potency entry is “inactive”.

As for `CC(=O)c1ccc(O[C@@H]2O[C@H](CO[C@@H]3OC[C@@H](O)[C@H](O)[C@H]3O)[C@@H](O)[C@H](O)[C@H]2O)cc1`, the Potency entry is “inactive”.

As to `CC(C)=C1CC2C(CCC2(C)O)C(C)(O)CC1=O` (stereo not given), the Potency result is “inactive”.

For the molecule `CC(O)CCC1C(CO[C@@H]2O[C@H](CO)[C@@H](O)[C@H](O)[C@H]2O)CC(O)CC1(C)C` (stereo not given in full), the Potency entry was “inactive”.

Consider `NC(N)=NCCC[C@H](NC(=O)c1sccc1NS(=O)(=O)c1cccc2nsnc12)C(=O)O`, for which the Potency entry was “inactive”.

As for `CC(C)[C@@H]1C(=O)N(S(C)(=O)=O)[C@@H]2CCN(C(=O)/C=C/CN3CCCCC3)[C@H]21`, the Potency result is “inactive”.

`COc1cccc(C(=O)N2CCN(C(=O)COc3cccc(C)c3)CC2)c1OC`: the Potency entry was “inactive”.

As to `COc1cc2ncnc(Nc3cccc(O)c3)c2cc1OC`, the Potency entry is “inactive”.

Take `COc1ncc2cc(C(=O)Nc3cc(C(=O)NCc4cccc(Cl)c4)ccc3Cl)c(=O)[nH]c2n1`: the Potency result is “inactive”.

With `CCC(C)/C=C(C)/C=C/C1=CC2=C(Cl)C(=O)C(C)(OC(C)=O)C(=O)C2=CN1CCCC(=O)O` (stereo not given), the Potency result was “inactive”.

In the case of `O=C(/C=C/c1ccc(O)cc1)OC[C@H]1O[C@H](O[C@@]2(CO)O[C@@H](CO)[C@H](O)[C@H]2O)[C@H](O)[C@@H](O)[C@@H]1O`, the Potency result is “inactive”.

`C[C@@H]1CC[C@]2(C(=O)O[C@@H]3O[C@H](CO)[C@@H](O)[C@H](O)[C@H]3O)CC[C@]3(C)C(=CCC4[C@@]5(C)C[C@@H](O)[C@H](O)C(C)(C)C5CC[C@]43C)C2[C@]1(C)O` (stereo not given in full): the Potency entry is “inactive”.
